Cruzain inh Det: inhibitors of Trypanosoma cruzi cruzain with detergent; AID 1478; 200,000 tested, 0.43% active; purified cruzain, Z-FR-AMC fluorescence, 0.01% Triton; Potency, µM, without a hit: max response, negative = inhibition, hits mostly inhibitors;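 further: plate controls were neutral wells for no effect and buffer without enzyme for full effect; nearly all actives have a fitted effect of over 40% in size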
Target sequence (P25779 123-467 limits assumed): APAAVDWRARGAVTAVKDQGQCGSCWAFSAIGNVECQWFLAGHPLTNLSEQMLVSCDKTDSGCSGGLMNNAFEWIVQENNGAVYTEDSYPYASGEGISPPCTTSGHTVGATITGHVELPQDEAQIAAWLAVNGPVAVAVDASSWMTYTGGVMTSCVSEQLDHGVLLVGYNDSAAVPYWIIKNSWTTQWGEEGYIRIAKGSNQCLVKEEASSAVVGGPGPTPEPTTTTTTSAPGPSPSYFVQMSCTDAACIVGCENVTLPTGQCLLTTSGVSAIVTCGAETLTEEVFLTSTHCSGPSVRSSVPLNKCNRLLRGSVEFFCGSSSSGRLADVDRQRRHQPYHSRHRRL
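In this qHTS format, compounds are incubated with 1.5 nM cruzain for 15 min at room temperature before 2 uM Z-FR-AMC is added. Release of AMC is followed at 360/450 nm, and progress is taken as the 60 s fluorescence difference.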
Cruzain noTriton: cruzain (T. cruzi) inhibition without detergent; P25779; 200,000 tested, 2.3% active; purified cruzain, Z-FR-AMC fluorescence, no detergent; Potency, µM, inactives show max response, negative = inhibition, most hits filed as inhibitors;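 further: plate controls were enzyme without inhibitor for no effect and buffer without enzyme for full effect; nearly all actives have a fitted effect of over 40% in size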
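Detergent-free condition (0.00005% Triton X-100) in acetate buffer pH 5.5 with DTT. 1.5 nM enzyme and compound were pre-mixed 15 min, then 2 uM Z-FR-AMC substrate added; reaction progress from fluorescence change between first and third reads (60 s).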
An asterisk follows results filed as active. This is a sample that favours compounds with a hit; in the whole collection about 2.6% have one here. The call rests on the fitted dose curve; in most records, active means well fitted curve in the direction sought with a large enough effect; inconclusive means small, poorly fitted or top-dose-only effect, or another doubt; inactive means no such curve, though single readings can be large; an effect the other way counts as inactive or inconclusive. Potency means the concentration at half of the fitted maximal effect.

What do the screens show for `O=c1c(CCc2ccccc2)nc2cncnc2n1Cc1ccccc1`?
Cruzain inh Det: 3%; Cruzain noTriton: 3.2µM*

Results for CC1CCc2c(C(=O)OCC(=O)Nc3cccc(S(=O)(=O)N4CCCCCC4)c3)csc2C1 (stereo not given) ?
Cruzain inh Det: 0%; Cruzain noTriton: inconclusive

What do the screens show for `Cc1cc(-c2cc(C)c(O)c(C(C)(C)C)c2)cc(C(C)(C)C)c1O`?
Cruzain inh Det: -1%; Cruzain noTriton: -1%

Results for CCc1ccc(N2C(=O)NC(=O)/C(=C\c3cccn3CCOc3ccc(C(C)C)cc3)C2=O)cc1 ?
Cruzain inh Det: -1%; Cruzain noTriton: 10µM*

How did O=C(NCCN1C(=O)S/C(=C\c2ccc(Cl)cc2)C1=O)c1ccc(F)c(S(=O)(=O)N2CCOCC2)c1 do in these assays?
Cruzain inh Det: -12%; Cruzain noTriton: inconclusive

What do the screens show for `CC(C)(C)C1CCc2c(sc(NC(=O)c3ccco3)c2C(N)=O)C1` (stereo not given)?
Cruzain inh Det: -22%; Cruzain noTriton: -25%

Results for Cc1cc2cc(CN(Cc3cccs3)C(=S)NCc3ccco3)c(=O)[nH]c2cc1C ?
Cruzain inh Det: -5%; Cruzain noTriton: inconclusive

How did Cc1cc(C)c(NC(=O)COC(=O)/C=C/c2cccc(C(F)(F)F)c2)c(C)c1 do in these assays?
Cruzain inh Det: -6%; Cruzain noTriton: 0%

How did O=C(Cn1ncc2c(=O)oc3ccccc3c21)NCc1ccccc1Cl do in these assays?
Cruzain inh Det: 1%; Cruzain noTriton: 7%

How did Cc1ccc(S(=O)(=O)Nc2cc(Cl)c3oc4c(c3c2)C(=O)CC(C)(C)C4)cc1 do in these assays?
Cruzain inh Det: 7%; Cruzain noTriton: 0%

Results for COc1cc(-c2nc(-c3ccc4c(c3)-c3ccccc3S4(=O)=O)c(-c3ccccc3)[nH]2)cc(OC)c1OC ?
Cruzain inh Det: -1%; Cruzain noTriton: -2%

Results for CC1=CC(=O)C=C(C)C1=NOC(=O)/C=C\c1ccccc1 ?
Cruzain inh Det: -4%; Cruzain noTriton: -1%

What do the screens show for `COc1cccc(NC(=O)C(=O)N/N=C/c2cc(C)n(-c3ccc(Cl)c(Cl)c3)c2C)c1`?
Cruzain inh Det: 0%; Cruzain noTriton: 16µM*

Results for O=C(NCc1ccc(F)cc1)C1CCCCN1S(=O)(=O)c1ccc(F)cc1 (stereo not given) ?
Cruzain inh Det: 0%; Cruzain noTriton: -3%

How did COc1ccc(-c2noc(-c3ccc(NCc4ccco4)c([N+](=O)[O-])c3)n2)cc1 do in these assays?
Cruzain inh Det: -2%; Cruzain noTriton: 3%

What do the screens show for `Cc1ccc(C(C)C)c(OCC(=O)Nc2ccc(O)c(-c3nc4cc(Cl)ccc4o3)c2)c1`?
Cruzain inh Det: -1%; Cruzain noTriton: 7%

How did Cc1ccc2cc(CN(Cc3cccs3)Cc3nnnn3C(C)(C)C)c3nnnn3c2c1 do in these assays?
Cruzain inh Det: -3%; Cruzain noTriton: -5%

Results for CCOc1ccc(CN2C(=O)C(=O)c3cccc(C)c32)cc1OC ?
Cruzain inh Det: 0%; Cruzain noTriton: 10%

Results for O=C(c1ccccc1)c1nn(-c2ccc(Cl)cc2)cc1C(=O)c1cc2ccccc2oc1=O ?
Cruzain inh Det: -5%; Cruzain noTriton: 25µM*

What do the screens show for `CCOC(=O)CCc1c(C)c2ccc(OCc3ccc([N+](=O)[O-])cc3)cc2oc1=O`?
Cruzain inh Det: 0%; Cruzain noTriton: 10µM*

How did COCCNC(=O)c1cc2n(n1)CCCN(Cc1ccc(C)cc1)C2=O do in these assays?
Cruzain inh Det: -1%; Cruzain noTriton: -9%

Results for CCCOc1ccc(-c2c(C(=O)N/N=C/c3ccc(OCC)cc3)nnn2-c2nonc2N)cc1 ?
Cruzain inh Det: -15%; Cruzain noTriton: 10µM*

What do the screens show for `CCCCn1c(CNC(=O)C23CC4CC(CC(C4)C2)C3)nnc1SCC(=O)Nc1ccccc1`?
Cruzain inh Det: -4%; Cruzain noTriton: inconclusive

What do the screens show for `O=C(CSc1nnc(COc2cccc3ccccc23)o1)N1c2ccccc2CCc2ccccc21`?
Cruzain inh Det: 10%; Cruzain noTriton: 13µM*

What do the screens show for `Cc1ccc(C2=CC(c3cccs3)n3nnnc3N2)cc1` (stereo not given)?
Cruzain inh Det: 5%; Cruzain noTriton: 16µM*

How did Cc1ccc(NS(=O)(=O)c2ccc3c(c2)CCCN3C(=O)C2CCC2)cc1Cl do in these assays?
Cruzain inh Det: -5%; Cruzain noTriton: -19%

Results for COc1ccc(Cn2c(=O)c3oc4ccccc4c3n(Cc3ccc(Cl)cc3)c2=O)cc1 ?
Cruzain inh Det: 1%; Cruzain noTriton: -1%

What do the screens show for `Cc1cc(OCc2ccc([N+](=O)[O-])cc2)c2c3c(c(=O)oc2c1)CCCC3`?
Cruzain inh Det: -1%; Cruzain noTriton: 13µM*

How did C=C[C@@]1(C)CC[C@H](O)[C@H]2C(=O)CCC[C@@H]21 do in these assays?
Cruzain inh Det: 2%; Cruzain noTriton: 3%

How did Cc1cccc(-n2ncc3c(Nc4ccc(Oc5ccc(Cl)cc5)cc4)ncnc32)c1 do in these assays?
Cruzain inh Det: 3%; Cruzain noTriton: 25µM*

What do the screens show for `Cn1c(C(=O)NCc2ccc(F)cc2)cc2c(=O)n(C)c3ccccc3c21`?
Cruzain inh Det: 1%; Cruzain noTriton: 4%

Results for C=CCn1c(=NC(=O)c2sc3ccccc3c2Cl)sc2cc(S(N)(=O)=O)ccc21 ?
Cruzain inh Det: -26%; Cruzain noTriton: 20µM*

Results for COc1cccc(CSc2nc3n(n2)C(c2cccc(F)c2)C(C(=O)Nc2ccccc2C)=C(C)N3)c1 (stereo not given) ?
Cruzain inh Det: 2%; Cruzain noTriton: 4%

Results for CC(=O)c1ccc(NC(=O)c2cc3sccc3n2Cc2ccc(Cl)cc2)cc1 ?
Cruzain inh Det: -4%; Cruzain noTriton: inconclusive

What do the screens show for `COc1cccc(NC(=O)CSc2nc(=O)n(Cc3ccco3)c3c2CCC3)c1`?
Cruzain inh Det: -4%; Cruzain noTriton: -14%

Results for CCOC(=O)c1cccc(NC(=O)CCCn2nc(C)c3c(C)n(-c4ccccc4)nc3c2=O)c1 ?
Cruzain inh Det: 2%; Cruzain noTriton: 1%

How did c1c[nH]c(CN2CCOCC2)n1 do in these assays?
Cruzain inh Det: -1%; Cruzain noTriton: 3%

What do the screens show for `O=C(Nc1cc(Sc2ccccn2)cc([N+](=O)[O-])c1)c1ccc([N+](=O)[O-])cc1`?
Cruzain inh Det: 0%; Cruzain noTriton: 32µM*

Results for CCOc1cccc(C(=O)Nc2ccc(N3CCN(S(C)(=O)=O)CC3)cc2)c1 ?
Cruzain inh Det: 5%; Cruzain noTriton: 2%

What do the screens show for `N#C/C(=C\c1cn(-c2ccccc2)nc1-c1cc2ccccc2o1)c1nc2ccccc2[nH]1`?
Cruzain inh Det: -3%; Cruzain noTriton: 7.9µM*

Results for COc1ccccc1C(=O)Nc1ccccc1OCc1cc(=O)n2c(C)csc2n1 ?
Cruzain inh Det: 0%; Cruzain noTriton: 2%

How did CC(=O)Nc1nnc(-c2ccc3c(c2)CCCC3)o1 do in these assays?
Cruzain inh Det: -2%; Cruzain noTriton: -10%

Screening data: PubChem BioAssay, National Center for Advancing Translational Sciences (NCATS)
